Measured values: PubChem BioAssay (NCATS)
Results filed as inconclusive are left out. A call without a number means that no potency is given here. Activity calls are given as the source filed them. Calls follow the shape of the dose curve; as a rule, active = well fitted inhibition curve with a large enough effect; inconclusive = small, poorly fitted or top-dose-only effect; inactive = flat fitted curve, though single readings scatter.

What was measured:
Test in all cases: qHTS profiling for inhibitors of Plasmodium falciparum proliferation (AID 504749); also: nearly all actives have a fitted effect of over 60% in size
Conditions in all cases: P. falciparum in erythrocytes, SYBR Green DNA, 72 h; series mostly up to 28.7 µM
CP291 = tested on: CP291
How it was run: (§1)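 P. falciparum-infected erythrocytes (0.3% parasitemia, 2.5% hematocrit final) were exposed to compounds for 72 h at 37 C in 5% CO2, then lysed with SYBR Green buffer overnight at room temperature; parasite DNA fluorescence was normalized to artemisinin and DMSO controls.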

CP297 = tested on: CP297
How it was run: as §1

CP305 = tested on: CP305
How it was run: as §1

CP315 = tested on: CP315
How it was run: as §1

CP325 = tested on: CP325
How it was run: as §1

CP329 = tested on: CP329
How it was run: as §1

CP335 = tested on: CP335
How it was run: as §1

DFO2036 = tested on: DFO2036
How it was run: as §1

DIV14 = tested on: DIV14
How it was run: as §1

DIV17 = tested on: DIV17
How it was run: as §1

DIV30 = tested on: DIV30
How it was run: as §1

Dd2 = tested on: Dd2
How it was run: as §1

ECU = tested on: ECU
How it was run: as §1

FAB9 = tested on: FAB9
How it was run: as §1

GB4 = tested on: GB4
How it was run: as §1

HB3 = tested on: HB3
How it was run: as §1

ICS = tested on: ICS
How it was run: as §1

JCK = tested on: JCK
How it was run: as §1

N140 = tested on: N140
How it was run: as §1

P93_24 = tested on: P93_24
How it was run: as §1
Potency is read from the fitted curve at half-maximal effect.

Row | Structure (SMILES) | Potency (CP291) | Potency (CP297) | Potency (CP305) | Potency (CP315) | Potency (CP325) | Potency (CP329) | Potency (CP335) | Potency (DFO2036) | Potency (DIV14) | Potency (DIV17) | Potency (DIV30) | Potency (Dd2) | Potency (ECU) | Potency (FAB9) | Potency (GB4) | Potency (HB3) | Potency (ICS) | Potency (JCK) | Potency (N140) | Potency (P93_24)
1 | CC(NNC(=O)c1ccccc1)c1ccccc1 (stereo not drawn) | inactive | inactive | inactive | inactive | inactive | inactive | inactive | inactive | inactive | inactive | inactive | inactive | inactive | inactive | inactive | inactive | inactive | inactive | inactive | inactive
2 | C#CCOc1ccc2c(C)cc(=O)oc2c1 | inactive | inactive | inactive | inactive | inactive | inactive | inactive | inactive | inactive | inactive | inactive | inactive | inactive | inactive | inactive | inactive | inactive | inactive | inactive | inactive
3 | Cc1c(C)c2c(c(C)c1O)CC[C@@](C)(CCC[C@@H](C)CCC[C@@H](C)CCCC(C)C)O2 | inactive | inactive | inactive | inactive | inactive | inactive | inactive | inactive | inactive | inactive | inactive | inactive | inactive | inactive | inactive | inactive | inactive | inactive | inactive | 
4 | CCCCCCCCCCCCCCCC(=O)OCC(COC(=O)CCCCCCCCCCCCCCC)OC(=O)CCCCCCCCCCCCCCC | inactive | inactive | inactive | inactive | inactive | inactive | inactive | inactive | inactive | inactive | inactive | inactive | inactive | inactive | inactive | inactive | inactive | inactive | inactive | inactive
5 | CC1=CCC(C(C)(C)O)CC1 (stereo not drawn) | inactive | inactive | inactive | inactive | inactive | inactive | inactive | inactive | inactive | inactive | inactive | inactive | inactive | inactive | inactive | inactive | inactive | inactive | inactive | inactive
6 | CC(C)(C)C(=O)OCOC(=O)[C@@H]1N2C(=O)[C@@H](N=CN3CCCCCC3)[C@H]2SC1(C)C | inactive | inactive | inactive | inactive | inactive | inactive | inactive | inactive | inactive | inactive | inactive | inactive | inactive | inactive | inactive | inactive | inactive | inactive | inactive | inactive
7 | C[C@]12CCC(=O)C=C1CC[C@@H]1[C@@H]2[C@@H](O)C[C@@]2(C)[C@H]1CC[C@]2(O)C(=O)COP(=O)(O)O | inactive | inactive | inactive | inactive | inactive | inactive | inactive | inactive | inactive | inactive | inactive | inactive | inactive | inactive | inactive | inactive | inactive | inactive | inactive | 
8 | CC1=C(/C=C/C(C)=C/C=C/C(C)=C/C=C/C=C(C)/C=C/C=C(C)/C=C/C2=C(C)CCCC2(C)C)C(C)(C)CCC1 | inactive | inactive | inactive | inactive | inactive | inactive | inactive | inactive | inactive | inactive | inactive | inactive | inactive | inactive | inactive | inactive | inactive | inactive | inactive | inactive
9 | CCN(CC)Cc1cc(Nc2ccnc3cc(Cl)ccc23)ccc1O | 45.5 nM (active) | 90.7 nM (active) | 40.5 nM (active) | 287 nM (active) | 57.3 nM (active) | 90.7 nM (active) | 40.5 nM (active) | 56.2 nM (active) | 80.9 nM (active) | 114 nM (active) | 181 nM (active) | 56.2 nM (active) | 31.6 nM (active) | 39.8 nM (active) | 40.5 nM (active) | 35.5 nM (active) | 39.8 nM (active) | 89.1 nM (active) | 70.8 nM (active) | 35.5 nM (active)
10 | O=S(=O)(O)c1ccc2c(N=Nc3ccc(S(=O)(=O)O)c4ccccc34)c(O)c(S(=O)(=O)O)cc2c1 | inactive | inactive | inactive | inactive | inactive | inactive | inactive | inactive | inactive | inactive | inactive | inactive | inactive | inactive | inactive | inactive | inactive | inactive | inactive | inactive
11 | CCCCC/C=C\C/C=C\CCCCCCCC(=O)O | inactive | inactive | inactive | inactive | inactive | inactive | inactive | inactive | inactive | inactive | inactive | inactive | inactive | inactive | inactive | inactive | inactive | inactive | inactive | inactive
12 | O=C1C(=O)c2ncccc2-c2cccnc21 | 1690 nM (active) | 1070 nM (active) | 1200 nM (active) | 2690 nM (active) | 1900 nM (active) | 1200 nM (active) | 536 nM (active) | 1000 nM (active) | 953 nM (active) | 953 nM (active) | 1510 nM (active) | 1120 nM (active) | 2000 nM (active) | 7940 nM (active) | 849 nM (active) | 1000 nM (active) | 631 nM (active) | 10000 nM (active) | 1260 nM (active) | 891 nM (active)
13 | COC(F)(F)C(Cl)Cl | inactive | inactive | inactive | inactive | inactive | inactive | inactive | inactive | inactive | inactive | inactive | inactive | inactive | inactive | inactive | inactive | inactive | inactive | inactive | inactive
14 | CC1(C)S[C@@H]2[C@H](NC(=O)[C@@H](NC(=O)N3CCNC3=O)c3ccccc3)C(=O)N2[C@H]1C(=O)O | inactive | inactive | inactive | inactive | inactive | inactive | inactive | inactive | inactive | inactive | inactive | inactive | inactive | inactive | inactive | inactive | inactive | inactive | inactive | inactive
15 | CCC(=O)NCCC1CCc2ccc3c(c21)CCO3 (stereo not drawn) | inactive | inactive | inactive | inactive | inactive | inactive | inactive | inactive | inactive | inactive | inactive | inactive | inactive | inactive | inactive | inactive | inactive | inactive | inactive | inactive
16 | COC(=O)[C@H]1[C@H]2C[C@@H]3c4[nH]c5ccccc5c4CCN3C[C@H]2C[C@@H](OC(=O)c2cc(OC)c(OC)c(OC)c2)[C@@H]1OC | 675 nM (active) | 190 nM (active) | 849 nM (active) | 849 nM (active) | 757 nM (active) | 151 nM (active) | 151 nM (active) | 355 nM (active) | 190 nM (active) | 239 nM (active) | 135 nM (active) | 89.1 nM (active) | 316 nM (active) | 1260 nM (active) | 135 nM (active) | 794 nM (active) | 100 nM (active) | 891 nM (active) | 199 nM (active) | 126 nM (active)
17 | CC[N+](C)(C)Cc1ccccc1Br | inactive | inactive | inactive | inactive | inactive | inactive | inactive | inactive | inactive | inactive | inactive | inactive | inactive | inactive | inactive | inactive | inactive | inactive | inactive | inactive
18 | Cc1cn([C@H]2C[C@H](O)[C@@H](CO)O2)c(=O)[nH]c1=O | inactive | inactive | inactive | inactive | inactive | inactive | inactive | inactive | inactive | inactive | inactive | inactive | inactive | inactive | inactive | inactive | inactive | inactive | inactive | inactive
19 | CC(O)CO (stereo not drawn) | inactive | inactive | inactive | inactive | inactive | inactive | inactive | inactive | inactive | inactive | inactive | inactive | inactive | inactive | inactive | inactive | inactive | inactive | inactive | inactive
20 | CCNC(=O)[C@@H]1CCCN1C(=O)[C@H](CCCN=C(N)N)NC(=O)[C@H](CC(C)C)NC(=O)[C@@H](Cc1c[nH]c2ccccc12)NC(=O)[C@H](Cc1ccc(O)cc1)NC(=O)[C@H](CO)NC(=O)[C@H](Cc1c[nH]c2ccccc12)NC(=O)[C@H](Cc1cnc[nH]1)NC(=O)[C@@H]1CCC(=O)N1 | 7570 nM (active) | 6750 nM (active) | 7570 nM (active) | 15100 nM (active) | 12000 nM (active) | 8490 nM (active) | 4780 nM (active) | 5620 nM (active) | 953 nM (active) | 953 nM (active) | 1690 nM (active) | 3160 nM (active) | 1120 nM (active) | 8910 nM (active) | 2390 nM (active) | 11200 nM (active) | 2240 nM (active) | 14100 nM (active) | 4470 nM (active) | 3160 nM (active)
21 | Nc1ncnc2c1ncn2[C@@H]1O[C@H](COP(=O)(O)OP(=O)(O)OP(=O)(O)O)[C@@H](O)[C@H]1O | inactive | inactive | inactive | inactive | inactive | inactive | inactive | inactive | inactive | inactive | inactive | inactive | inactive | inactive | inactive | inactive | inactive | inactive | inactive | inactive
22 | C[C@]12O[C@H](C[C@]1(O)CO)n1c3ccccc3c3c4c(c5c6ccccc6n2c5c31)CNC4=O | 338 nM (active) | 379 nM (active) | 601 nM (active) | 426 nM (active) | 536 nM (active) | 426 nM (active) | 239 nM (active) | 316 nM (active) | 120 nM (active) | 135 nM (active) | 269 nM (active) | 355 nM (active) | 398 nM (active) | 2000 nM (active) | 269 nM (active) | 447 nM (active) | 112 nM (active) | 4470 nM (active) | 282 nM (active) | 355 nM (active)
23 | CCOC(C)=O | inactive | inactive | inactive | inactive | inactive | inactive | inactive | inactive | inactive | inactive | inactive | inactive | inactive | inactive | inactive | inactive | inactive | inactive | inactive | inactive
